# Unmarked numbers belong to inactive results. Records with an inconclusive call do not appear. A call without a number means that no potency is given here. Calls of active or inactive are those of the source. Unless noted, the call rests on the fitted dose curve; in most records, active means well fitted curve in the direction sought with a large enough effect; inconclusive means small, poorly fitted or top-dose-only effect, or another doubt; inactive means no such curve, though single readings can be large; an effect the other way counts as inactive or inconclusive.
# Tests used:
# [1] = molecular target: ATP-dependent 6-phosphofructokinase (Trypanosoma brucei brucei) (UniProt O15648); assay: qHTS Assay to Find Inhibitors of T. brucei phosphofructokinase: hit validation (AID 492961); further: potency means the concentration at half of the fitted maximal effect
# Chain of ATP-dependent 6-phosphofructokinase (Trypanosoma brucei brucei) (O15648 whole entry, looked up): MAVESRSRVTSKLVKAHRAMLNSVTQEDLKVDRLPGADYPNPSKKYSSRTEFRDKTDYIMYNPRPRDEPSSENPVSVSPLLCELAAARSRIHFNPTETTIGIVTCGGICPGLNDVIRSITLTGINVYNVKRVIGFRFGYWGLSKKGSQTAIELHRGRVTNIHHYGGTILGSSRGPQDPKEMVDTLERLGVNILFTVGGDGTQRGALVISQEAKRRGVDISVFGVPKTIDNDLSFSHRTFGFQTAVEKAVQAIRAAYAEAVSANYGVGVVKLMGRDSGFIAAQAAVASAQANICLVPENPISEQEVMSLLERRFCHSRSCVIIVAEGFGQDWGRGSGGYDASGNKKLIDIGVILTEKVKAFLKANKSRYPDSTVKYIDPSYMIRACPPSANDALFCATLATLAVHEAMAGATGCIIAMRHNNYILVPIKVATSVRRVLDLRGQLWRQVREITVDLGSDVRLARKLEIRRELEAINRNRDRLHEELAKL
# Procedure, shortened: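 Inhibition of parasite PFK is measured as reduced ADP formation, quantified via luciferase after ATP depletion. Assay used 0.1 mM ATP, 0.5 mM F6P, 1.25 nM enzyme, 45 min incubation.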
# [2] = molecular target: M-phase phosphoprotein 8 (Homo sapiens) (UniProt Q99549); assay: qHTS Validation Assay for Inhibitors for MPP8 Chromodomain Interactions with Methylated Histone Tails (AID 488949);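 further: 50 nM MPP8 with 50 nM peptide preformed then compounds added for 30 min; AlphaScreen signal from MPP8 chromodomain bound to biotinylated H3K9me3 peptide; top concentration of the series differs between compounds; nearly all actives have a fitted effect of over 55% in size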
# Chain of M-phase phosphoprotein 8 (Homo sapiens) (Q99549 whole entry, looked up): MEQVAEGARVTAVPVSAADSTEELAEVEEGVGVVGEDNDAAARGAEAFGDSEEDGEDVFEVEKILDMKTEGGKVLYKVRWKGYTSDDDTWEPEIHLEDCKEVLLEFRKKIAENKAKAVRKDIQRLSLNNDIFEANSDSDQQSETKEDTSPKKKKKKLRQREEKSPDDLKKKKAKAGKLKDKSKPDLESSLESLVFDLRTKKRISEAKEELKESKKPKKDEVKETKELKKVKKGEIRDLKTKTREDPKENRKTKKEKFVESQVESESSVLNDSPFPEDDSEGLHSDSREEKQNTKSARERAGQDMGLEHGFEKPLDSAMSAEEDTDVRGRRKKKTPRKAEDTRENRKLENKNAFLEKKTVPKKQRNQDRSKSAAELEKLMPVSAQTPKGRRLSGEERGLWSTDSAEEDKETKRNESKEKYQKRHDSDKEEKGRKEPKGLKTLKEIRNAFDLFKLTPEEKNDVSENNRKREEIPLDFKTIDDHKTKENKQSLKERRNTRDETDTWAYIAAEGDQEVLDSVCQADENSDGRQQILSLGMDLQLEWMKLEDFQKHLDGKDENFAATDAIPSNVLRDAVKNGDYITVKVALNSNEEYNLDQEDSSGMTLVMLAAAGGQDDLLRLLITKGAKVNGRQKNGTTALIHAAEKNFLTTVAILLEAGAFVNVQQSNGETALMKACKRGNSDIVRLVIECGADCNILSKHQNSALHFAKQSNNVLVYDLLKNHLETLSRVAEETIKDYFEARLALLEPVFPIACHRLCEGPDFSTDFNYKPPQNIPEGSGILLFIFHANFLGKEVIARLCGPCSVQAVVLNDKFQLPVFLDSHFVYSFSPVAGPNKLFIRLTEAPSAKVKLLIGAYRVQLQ
# Procedure, shortened: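 50 nM MPP8 + 50 nM b-H3K9me3 peptide, PBS pH 7.4/0.01% Tween-20, 30 min RT; + cpd 30 min RT; + AlphaScreen donor/Ni-chelate acceptor beads 10 ug/mL final, 30 min dark; luminescence read.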
# [3] = molecular target: Chromobox protein homolog 1 (Homo sapiens) (UniProt P83916); assay: qHTS Validation Assay for Inhibitors of HP1-beta Chromodomain Interactions with Methylated Histone Tails (AID 488953);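 further: loss of AlphaScreen luminescence from HP1-beta binding biotinylated H3K9me3 peptide; series mostly up to about 110 µM; nearly all actives have a fitted effect of over 50% in size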
# Chain of Chromobox protein homolog 1 (Homo sapiens) (P83916 whole entry, looked up): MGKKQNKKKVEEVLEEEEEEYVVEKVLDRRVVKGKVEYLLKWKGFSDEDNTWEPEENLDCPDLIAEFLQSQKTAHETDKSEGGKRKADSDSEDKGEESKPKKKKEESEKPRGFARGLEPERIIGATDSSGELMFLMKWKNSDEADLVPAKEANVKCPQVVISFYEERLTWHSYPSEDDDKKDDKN
# Procedure, shortened: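 HP1-beta (50 nM) was preincubated 30 min at room temperature with biotinylated H3(1-18)K9me3 peptide (50 nM) in PBS pH 7.4, 0.01% Tween-20, then with compounds 30 min. AlphaScreen signal was read after streptavidin donor/nickel chelate acceptor beads (10 ug/mL final).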
# [4] = molecular target: Methanococcus maripaludis chaperonin (MmCpn) (UniProt Q6LX38); assay: High-Throughput Screening for Modulators of Cytosolic Chaperonin Activity: MmCpn Primary Screen (AID 488978);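 further: 50 nM MmCpn enzyme hydrolysing 30 µM ATP at 37 °C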
# Chain of Methanococcus maripaludis chaperonin (MmCpn) (Q6LX38 1-543): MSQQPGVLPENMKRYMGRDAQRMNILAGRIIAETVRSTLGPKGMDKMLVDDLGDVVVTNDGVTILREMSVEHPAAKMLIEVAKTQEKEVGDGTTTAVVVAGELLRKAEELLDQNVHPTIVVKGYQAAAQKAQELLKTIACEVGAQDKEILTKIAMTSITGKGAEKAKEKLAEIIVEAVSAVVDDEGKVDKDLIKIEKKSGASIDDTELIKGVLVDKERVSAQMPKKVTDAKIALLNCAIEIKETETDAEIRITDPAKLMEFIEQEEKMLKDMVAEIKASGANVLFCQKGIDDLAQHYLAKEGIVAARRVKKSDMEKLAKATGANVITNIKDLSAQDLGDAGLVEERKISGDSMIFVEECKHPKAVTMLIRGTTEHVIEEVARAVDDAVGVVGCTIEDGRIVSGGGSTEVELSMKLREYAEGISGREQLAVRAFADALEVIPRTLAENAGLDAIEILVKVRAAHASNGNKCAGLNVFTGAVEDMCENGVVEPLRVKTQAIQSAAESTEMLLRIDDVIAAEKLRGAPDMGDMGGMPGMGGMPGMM
# Procedure, shortened: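 Steps: chaperonin 50 nM final; add compound, 5 min RT; start with ATP, 30 uM final; hold 10 min at 37C; add ADP Transcreener HTRF reagent, 5 min; read ex 320, em 590 and 665 nm.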
# [5] = molecular target: Transient receptor potential cation channel subfamily V member 1 (Homo sapiens) (UniProt Q8NER1); assay: HTS Assay for Compounds that Act as Enhancers of the Vanilloid Receptor 1 (AID 488979)
# Procedure, shortened: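 TRPV1 cells loaded with Fluo-8 calcium dye; compound added and Ca2+ signal (ex 480/em 520 nm) followed 3 min, then capsaicin at EC20 added and read 2 more min to detect enhancement.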
# [6] = molecular target: Thyrotropin receptor (Homo sapiens) (UniProt P16473); assay: qHTS Assay for Antagonists of the Thyroid Stimulating Hormone Receptor (AID 488980); further: series mostly up to about 58 µM
# Procedure, shortened: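 Readout is cAMP by HTRF competition between cellular cAMP and cAMP-d2 for a cryptate-labelled antibody. Antagonism was assessed in TSHR-transfected HEK293 cells stimulated with 4 nM TSH (EC80, final) in the presence of RO 20-1724.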
# [7] = molecular target: D(1A) dopamine receptor (Homo sapiens) (UniProt P21728); assay: HTS Assay for Allosteric Agonists of the Human D1 Dopamine Receptor: Primary Screen for Agonists (AID 488981)
# Chain of D(1A) dopamine receptor (Homo sapiens) (P21728 whole entry, looked up): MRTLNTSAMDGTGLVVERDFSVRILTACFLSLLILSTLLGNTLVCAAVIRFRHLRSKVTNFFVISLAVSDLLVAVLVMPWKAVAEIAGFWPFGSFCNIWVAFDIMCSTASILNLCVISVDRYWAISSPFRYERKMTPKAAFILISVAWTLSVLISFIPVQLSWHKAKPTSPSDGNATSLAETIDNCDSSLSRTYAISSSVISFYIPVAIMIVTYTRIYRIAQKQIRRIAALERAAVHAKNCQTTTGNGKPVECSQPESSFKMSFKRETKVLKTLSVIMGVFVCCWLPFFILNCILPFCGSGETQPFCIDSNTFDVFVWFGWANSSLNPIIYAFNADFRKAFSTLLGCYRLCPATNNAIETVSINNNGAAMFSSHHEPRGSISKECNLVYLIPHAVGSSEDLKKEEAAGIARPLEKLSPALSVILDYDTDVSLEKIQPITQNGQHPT
# Procedure, shortened: (§1)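 Tetracycline-induced HEK293 Trex D1 cells with forced coupling to calcium, loaded with no-wash calcium dye; kinetic fluorescence read 180 s after compound addition for agonism, then a further 180 s after an EC20 dopamine challenge for potentiation.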
# [8] = molecular target: D(1A) dopamine receptor (Homo sapiens) (UniProt P21728); assay: HTS Assay for Allosteric Agonists of the Human D1 Dopamine Receptor: Primary Screen for Potentiators (AID 488982)
# Procedure, shortened: as §1
# [9] = molecular target: D(1A) dopamine receptor (Homo sapiens) (UniProt P21728); assay: HTS Assay for Allosteric Agonists of the Human D1 Dopamine Receptor: Primary Screen for Antagonists (AID 488983);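 further: calcium flux response to an EC80 dopamine challenge measured with no-wash dye; nearly all actives have a fitted effect of over 65% in size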
# Procedure, shortened: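 Tetracycline-induced HEK293 T-REx cells expressing force-coupled D1 were plated overnight at 30 C, dye-loaded for calcium, and read kinetically. Compounds were pinned in, then an EC80 dopamine challenge followed after 180 s to reveal antagonism.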
# [10] = molecular target: Thyrotropin-releasing hormone receptor (Homo sapiens) (UniProt P34981); assay: qHTS for Small Molecule Agonists and Allosteric Enhancers of Human TRH Receptor: Validation Screen for Agonists (AID 493127;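 active means calcium activation more than 3 SD above the typical response in the agonist read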;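 further: intracellular calcium rise by fluo-8 fluorescence before TRH EC20 addition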); settings: TRH receptor agonist cell assay; at 2 µM; hits give high values
# Chain of Thyrotropin-releasing hormone receptor (Homo sapiens) (P34981 whole entry, looked up): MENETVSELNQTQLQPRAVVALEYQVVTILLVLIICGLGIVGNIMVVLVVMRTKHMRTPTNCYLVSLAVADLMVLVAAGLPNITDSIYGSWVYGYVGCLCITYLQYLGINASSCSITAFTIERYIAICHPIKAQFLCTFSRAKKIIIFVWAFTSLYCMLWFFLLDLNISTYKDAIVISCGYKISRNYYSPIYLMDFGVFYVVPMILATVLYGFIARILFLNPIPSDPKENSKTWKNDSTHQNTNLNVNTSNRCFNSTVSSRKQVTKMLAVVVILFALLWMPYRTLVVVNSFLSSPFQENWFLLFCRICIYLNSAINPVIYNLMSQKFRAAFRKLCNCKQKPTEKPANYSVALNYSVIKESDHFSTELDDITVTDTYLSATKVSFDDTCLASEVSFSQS
# Procedure, shortened: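 TRHR-expressing cells were plated overnight in serum-containing medium, then loaded with fluo-8 calcium dye at room temperature for 30 min–1.5 h. After a 10 s baseline, compound was pin-transferred and calcium fluorescence (ex 480/em 530) read kinetically for agonist response.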
# [11] = qHTS for Inhibitors of Cell Surface uPA Generation: Validation Assay (AID 493164);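 further: RAW 264.7 macrophage cells exposed to compound for 18 h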
# Procedure, shortened: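 RAW 264.7, 4000 cells/well, o/n plating; cpd 7-pt 1:5 dilution 2.45 nM–38.3 uM final; 18 h, 37 C/5% CO2; ATP-Lite, 5 s luminescence exposure.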
# [12] = molecular target: Galactokinase (Homo sapiens) (UniProt P51570); assay: qHTS Validation Assay for Inhibitors of Human Galactokinase (GALK) (AID 493189)
# Chain of Galactokinase (Homo sapiens) (P51570 whole entry, looked up): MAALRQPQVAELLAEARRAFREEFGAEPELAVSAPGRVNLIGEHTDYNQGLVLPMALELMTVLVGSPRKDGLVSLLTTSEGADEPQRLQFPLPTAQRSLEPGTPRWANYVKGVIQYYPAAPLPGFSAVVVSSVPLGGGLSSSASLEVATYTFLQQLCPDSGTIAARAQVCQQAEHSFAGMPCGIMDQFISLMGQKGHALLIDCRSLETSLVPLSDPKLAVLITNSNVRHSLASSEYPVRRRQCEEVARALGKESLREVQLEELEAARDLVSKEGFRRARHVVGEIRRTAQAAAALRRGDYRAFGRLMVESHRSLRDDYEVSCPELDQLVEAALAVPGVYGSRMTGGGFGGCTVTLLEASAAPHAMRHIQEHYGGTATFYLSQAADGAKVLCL
# Procedure, shortened: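 5 nM GALK / 100 uM galactose / 35 uM ATP, 20 mM HEPES pH8.0, 5 mM MgCl2, 60 mM NaCl, 1 mM DTT, 0.01% BSA (final). RT 1 h; Kinase-Glo Plus luminescence.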
# [13] = Validation screen for small molecules that induce DNA re-replication in SW480 colon adenocarcinoma cells (AID 504364)
# Procedure, shortened: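 SW480 cells seeded at 250 per well were exposed to compound or DMSO for 48 hr at 37 C, 5% CO2, then stained with Hoechst for 40 min. DNA content per nucleus was imaged (405 nm ex, 500-530 nm em).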
# [14] = molecular target: Peptidyl-prolyl cis-trans isomerase NIMA-interacting 1 (Homo sapiens) (UniProt Q13526); assay: qHTS Validation Assay to Find Inhibitors of Pin1 (AID 504536; active means well fitted inhibition curve with a large enough effect in the polarisation, with a control signal flat, not every such curve was filed as active; the % refers to the polarisation)
# Chain of Peptidyl-prolyl cis-trans isomerase NIMA-interacting 1 (Homo sapiens) (Q13526 whole entry, looked up): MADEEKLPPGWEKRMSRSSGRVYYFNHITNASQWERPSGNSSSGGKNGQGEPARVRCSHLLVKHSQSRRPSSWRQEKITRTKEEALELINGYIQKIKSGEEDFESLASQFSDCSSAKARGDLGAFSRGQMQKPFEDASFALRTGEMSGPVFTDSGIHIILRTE
# Procedure, shortened: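 Fluorescence polarization competition: compounds (titration) displace HiFluor-488-labeled Pin1-1b peptide from Pin1 (0.3 uM final) in pH 7.5 HEPES buffer with DTT, 10 min at room temperature; %Activity normalized to no-enzyme wells, curves fitted.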
# [15] = molecular target: Phosphoglycerate kinase, glycosomal (Trypanosoma brucei brucei) (UniProt P07378); assay: qHTS Validation Assay to Find Inhibitors of Phosphoglycerate Kinase (AID 504547)
# Procedure, shortened: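 PGK activity was coupled to GAPDH (100nM final), which generates the unstable substrate 1,3-bisphosphoglycerate in-well. Reactions ran 60 minutes at room temperature in 100mM TEA pH 7.6, 5mM MgCl2, 0.01% Tween-20, then Kinase-Glo Plus luminescence was read.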
# [16] = molecular target: phosphoglycerate mutase (Leishmania major) (UniProt Q4Q090); assay: qHTS Validation Assay to Find Inhibitors of Phosphoglycerate Mutase (AID 504548); further: series mostly up to about 58 µM
# Chain of phosphoglycerate mutase (Leishmania major) (Q4Q090 1-553): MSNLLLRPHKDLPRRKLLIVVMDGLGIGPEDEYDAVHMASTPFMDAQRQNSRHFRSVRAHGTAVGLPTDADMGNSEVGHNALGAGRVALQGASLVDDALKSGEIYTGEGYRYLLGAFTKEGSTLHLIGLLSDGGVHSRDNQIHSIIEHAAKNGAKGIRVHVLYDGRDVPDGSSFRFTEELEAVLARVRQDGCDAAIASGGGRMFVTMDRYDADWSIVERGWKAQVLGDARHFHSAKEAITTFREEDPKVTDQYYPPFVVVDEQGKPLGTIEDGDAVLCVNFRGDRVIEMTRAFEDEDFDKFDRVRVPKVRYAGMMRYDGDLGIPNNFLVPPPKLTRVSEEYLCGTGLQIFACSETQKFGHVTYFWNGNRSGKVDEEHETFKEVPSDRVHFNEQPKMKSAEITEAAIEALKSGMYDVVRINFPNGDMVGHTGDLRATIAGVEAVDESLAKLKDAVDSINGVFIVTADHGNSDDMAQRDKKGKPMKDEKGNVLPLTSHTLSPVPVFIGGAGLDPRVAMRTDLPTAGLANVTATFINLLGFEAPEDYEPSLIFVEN
# Procedure, shortened: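 Lm PGAM at 1.25 nM final with substrate in 100 mM TEA pH 7.6, 5 mM MgCl2, 0.01% Tween-20; 45 min at room temperature. Kinase-GloPlus added, 10 min, end-point luminescence read.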
# [17] = molecular target: Ubiquitin carboxyl-terminal hydrolase 1 (Homo sapiens) (UniProt O94782); assay: Inhibitors of USP1/UAF1: Pilot qHTS (AID 504865); further: nearly all actives have a fitted effect of over 35% in size; further: potency means the concentration at half of the fitted maximal effect
# Chain of Ubiquitin carboxyl-terminal hydrolase 1 (Homo sapiens) (O94782 whole entry, looked up): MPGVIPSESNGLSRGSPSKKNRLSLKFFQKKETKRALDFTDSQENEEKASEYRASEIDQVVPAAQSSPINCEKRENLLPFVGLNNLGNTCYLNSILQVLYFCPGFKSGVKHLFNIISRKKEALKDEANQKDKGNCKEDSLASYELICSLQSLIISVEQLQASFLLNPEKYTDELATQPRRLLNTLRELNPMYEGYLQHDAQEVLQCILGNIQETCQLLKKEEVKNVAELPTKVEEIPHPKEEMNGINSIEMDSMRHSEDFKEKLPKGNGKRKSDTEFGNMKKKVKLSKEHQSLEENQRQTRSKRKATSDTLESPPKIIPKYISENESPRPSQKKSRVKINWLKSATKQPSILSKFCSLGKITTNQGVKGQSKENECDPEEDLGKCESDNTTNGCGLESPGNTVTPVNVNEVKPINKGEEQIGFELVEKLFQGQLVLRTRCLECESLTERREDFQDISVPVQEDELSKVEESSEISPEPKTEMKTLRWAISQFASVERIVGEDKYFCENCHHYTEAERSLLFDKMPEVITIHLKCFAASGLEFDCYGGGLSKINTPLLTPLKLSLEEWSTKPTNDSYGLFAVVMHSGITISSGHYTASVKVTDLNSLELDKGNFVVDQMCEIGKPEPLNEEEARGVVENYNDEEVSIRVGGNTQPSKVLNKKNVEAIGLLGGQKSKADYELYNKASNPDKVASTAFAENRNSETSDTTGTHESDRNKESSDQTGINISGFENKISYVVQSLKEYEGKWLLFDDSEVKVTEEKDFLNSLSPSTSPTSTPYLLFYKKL
# Procedure, shortened: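 In 50mM HEPES pH 7.8 containing 0.5mM EDTA, 1mM TCEP, 0.1 mg/ml BSA and 0.01% Tween-20, 1nM USP1/UAF1 is exposed to compound for 15 min, then Ub-Rho (150nM final) is added and fluorescence is read over time.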
structure (smiles),measurement,setting,value
CNNCc1ccc(C(=O)NC(C)C)cc1,Potency,[1],inactive
COc1cc2ncnc(Nc3cccc(Cl)c3)c2cc1OC,Potency,[2],inactive
same,Potency,[3],inactive
same,outcome,[4],inactive
same,outcome,[5],inactive
same,outcome,[6],inactive
same,outcome,[7],inactive
same,outcome,[8],inactive
same,outcome,[9],inactive
same,activation,[10],-6.5%
same,outcome,[11],inactive
same,outcome,[12],inactive
same,outcome,[13],inactive
same,outcome,[14],inactive
same,Potency,[15],inactive
same,outcome,[16],inactive
same,Potency,[17],inactive
CC[C@H](C)C(=O)O[C@H]1C[C@@H](C)C=C2C=C[C@H](C)[C@H](CC[C@@H]3C[C@@H](O)CC(=O)O3)[C@H]21,Potency,[1],inactive
COc1ccc(-c2ccc3cc(C(=O)O)ccc3c2)cc1C12CC3CC(CC(C3)C1)C2,Potency,[1],15.8 µM (active)
same,Potency,[17],79.4 µM (active)
O=P(O)(O)C(O)(Cc1cccnc1)P(=O)(O)O,Potency,[1],inactive
same,Potency,[17],inactive
COC(=O)Nc1nc2ccc(C(=O)c3ccccc3)cc2[nH]1,Potency,[1],inactive
same,Potency,[17],inactive
COc1ncnc(NS(=O)(=O)c2ccc(N)cc2)c1OC,Potency,[1],inactive
same,Potency,[17],inactive
NC(=O)c1cccnc1,Potency,[1],inactive
same,Potency,[17],inactive
C[C@]12C=CC(=O)C=C1CC[C@@H]1[C@@H]2C(=O)C[C@@]2(C)[C@H]1CC[C@]2(O)C(=O)CO,Potency,[1],inactive
same,Potency,[17],inactive
CN(C)CCc1c[nH]c2ccc(CS(=O)(=O)N3CCCC3)cc12,Potency,[1],inactive
same,Potency,[17],inactive
CC(C)(C#N)c1cc(Cn2cncn2)cc(C(C)(C)C#N)c1,Potency,[1],inactive
same,Potency,[17],inactive
O=NN(CCCl)C(=O)NC1CCCCC1,Potency,[1],inactive
same,Potency,[17],inactive
CCOCC(O)COc1ccc(NC(=O)CC[S+](C)C)cc1 (configuration not stated),Potency,[1],inactive
same,Potency,[17],inactive
CC[C@H](NC(C)C)[C@H](O)c1ccc(O)c2[nH]c(=O)ccc12,Potency,[1],inactive
same,Potency,[17],inactive
S=P(N1CC1)(N1CC1)N1CC1,Potency,[1],inactive
same,Potency,[17],inactive
Cc1ccnc2c1NC(=O)c1cccnc1N2C1CC1,Potency,[1],inactive
same,Potency,[17],inactive
CCOC(=O)c1ccc(OC(=O)CCCCCN=C(N)N)cc1,Potency,[1],inactive
same,Potency,[17],inactive
CNS(=O)(=O)Cc1ccc2[nH]cc(CCN(C)C)c2c1,Potency,[1],inactive
same,Potency,[17],inactive
CCc1c2c(nc3ccc(OC(=O)N4CCC(N5CCCCC5)CC4)cc13)-c1cc3c(c(=O)n1C2)COC(=O)[C@]3(O)CC,Potency,[1],inactive
CCCc1nc(C)c2c(=O)[nH]c(-c3cc(S(=O)(=O)N4CCN(CC)CC4)ccc3OCC)nn12,Potency,[1],inactive
same,Potency,[17],inactive
Cc1cccc(Nc2ccncc2S(=O)(=O)NC(=O)NC(C)C)c1,Potency,[1],inactive
same,Potency,[17],inactive
O=C(O)c1cc(=O)[nH]c(=O)[nH]1,Potency,[1],inactive
same,Potency,[17],inactive
CN1CCCC(n2nc(Cc3ccc(Cl)cc3)c3ccccc3c2=O)CC1 (configuration not stated),Potency,[1],inactive
same,Potency,[17],inactive
CC1=NN(c2ccccc2)C(=O)C1,Potency,[1],inactive
same,Potency,[17],inactive
CCCN[C@H]1CCc2nc(N)sc2C1,Potency,[1],inactive
same,Potency,[17],inactive
CN(CCOc1ccc(CC2SC(=O)NC2=O)cc1)c1ccccn1 (configuration not stated),Potency,[1],inactive
CCOc1cc(N)c(Cl)cc1C(=O)NCC1CN(Cc2ccc(F)cc2)CCO1 (configuration not stated),Potency,[1],inactive
same,Potency,[17],inactive
CCn1cc(C(=O)O)c(=O)c2cc(F)c(N3CCN(C)CC3)cc21,Potency,[1],inactive
CC(N)C12CC3CC(CC(C3)C1)C2 (configuration not stated),Potency,[1],inactive
same,Potency,[17],inactive
C#CCN[C@@H]1CCc2ccccc21,Potency,[1],inactive
same,Potency,[17],inactive
CN1CCN(c2c(F)cc3c(=O)c(C(=O)O)cn4c3c2OCN4C)CC1,Potency,[1],inactive
same,Potency,[17],inactive
CCn1cc(C(=O)O)c(=O)c2cc(F)c(N3CCNCC3)cc21,Potency,[1],inactive
Nc1nc(N)nc(-c2cc(Cl)ccc2Cl)n1,Potency,[1],inactive
same,Potency,[17],inactive
CC(C)OC(=O)C(C(=O)OC(C)C)=C1SC=CS1,Potency,[1],inactive
Nc1ccc(S(=O)(=O)Nc2ccccn2)cc1,Potency,[1],inactive
same,Potency,[17],inactive
CCn1cc(C(=O)O)c(=O)c2cc(F)c(N3CCNCC3)nc21,Potency,[1],inactive
same,Potency,[17],inactive
CC(=O)Oc1ccccc1C(=O)Nc1ncc([N+](=O)[O-])s1,Potency,[1],inactive
same,Potency,[17],inactive
CNC1CCCN(c2c(F)cc3c(=O)c(C(=O)O)cn(C4CC4)c3c2OC)C1 (configuration not stated),Potency,[1],inactive
same,Potency,[17],inactive
COc1cc2c(Nc3ccc(Br)cc3F)ncnc2cc1OCC1CCN(C)CC1,Potency,[1],inactive
same,Potency,[17],inactive
CNCC[C@H](Oc1cccc2ccccc12)c1cccs1,Potency,[1],inactive
same,Potency,[17],inactive
